Test results: the supplement of paper PMC3334620
The full ranking holds about 33,000 sequences; the median of “E-score (-0.5 to 0.5)” is about -0.035, and the highest 2% start at about 0.34. This excerpt belongs to a sample that is enriched for the highest values.

Biological target: T1, Mot3 (UniProt P54785)
T1 sequence: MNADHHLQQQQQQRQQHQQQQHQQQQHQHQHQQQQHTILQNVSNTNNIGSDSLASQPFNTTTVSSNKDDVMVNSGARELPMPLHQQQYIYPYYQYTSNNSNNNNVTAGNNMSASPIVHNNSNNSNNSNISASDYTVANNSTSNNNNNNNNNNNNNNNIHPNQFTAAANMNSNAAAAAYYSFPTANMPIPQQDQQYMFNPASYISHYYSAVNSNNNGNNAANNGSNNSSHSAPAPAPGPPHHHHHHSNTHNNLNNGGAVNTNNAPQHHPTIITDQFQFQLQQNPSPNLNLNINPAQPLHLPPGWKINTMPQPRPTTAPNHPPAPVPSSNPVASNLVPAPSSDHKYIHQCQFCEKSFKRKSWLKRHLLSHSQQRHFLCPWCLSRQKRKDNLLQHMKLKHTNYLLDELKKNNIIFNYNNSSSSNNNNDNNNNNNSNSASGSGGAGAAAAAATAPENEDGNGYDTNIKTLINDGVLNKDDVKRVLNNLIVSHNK
Test: PBM E-score (8-mer binding enrichment) (E-score (-0.5 to 0.5)); higher = stronger / more preferred TF binding
Details: protein concentration: 200 nM; construct: GST-full length
Procedure, shortened: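 Full-length yeast transcription factors or their DNA-binding domains, GST-tagged and expressed with PURExpress, were applied at about 100-200 nM to universal all-10-mer Agilent arrays. These arrays had been made double-stranded by primer extension on fresh or once-stripped slides. Detection used fluorescent anti-GST, normalisation used masliner, and E-scores for ungapped eight-base words pooled with reverse complements came from the Universal PBM Analysis Suite.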

| Sequence | PBM E-score |
| --- | --- |
| GGAGAAAC | -0.149 |
| CAGAGAGC | -0.316 |
| AAAGGATA | -0.0444 |
| GTACCCAC | 0.0626 |
| GGTCTAAA | -0.127 |
| CGTGTTAC | 0.308 |
| AGTGCCTC | 0.405 |
| CTATTACC | 0.142 |
| ACTGTGTG | 0.185 |
| GAATACAC | 0.363 |
| TATGTCAA | 0.363 |
| AAAACTCA | 0.0802 |
| ACGAAAGG | 0.153 |
| ACGCAATG | 0.23 |
| CTCGTCGA | -0.0922 |
| CATGTCGC | 0.175 |
| CTGCCTGC | 0.336 |
| GAAATACA | 0.328 |
| ACGTAAAC | 0.251 |
| AGAACGCT | -0.186 |
| AAAATACA | 0.298 |
| CAAAGGTA | 0.212 |
